Hits are enriched below; roughly 1.1% of the tested compounds scored in any of these assays.
NCOA3 inh = inhibitors of human steroid receptor coactivator 3 (SRC3); 360,000 tested, 0.17% active; inhibition, % at 3.6 µM; HEK293 GAL4-SRC3 luciferase reporter, luminescence; Q9Y6Q9;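 active = inhibition above a per-campaign cutoff, the mean of all compounds plus 3 SD, cut at about 60% in these data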;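 also: 0% = DMSO-treated cells and 100% = gossypol-treated cells at 36 µM; higher means less SRC3-driven luciferase light from the GAL4 reporter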
NCOA1 inh = inhibits human SRC1 coactivator; 360,000 tested, 0.12% active; Q15788; inhibition, % at 3.6 µM; AID 588354; HEK293 GAL4-SRC1 luciferase reporter, luminescence;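 active = inhibition above the campaign mean plus 3 SD, with each screening campaign given its own cutoff, cut at about 60% in these data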;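 also: 0% = DMSO treated cells and 100% = gossypol at 36 µM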
NR5A2 inv ag = inverse agonists of human LRH-1 (NR5A2). O00482. HEK293T StAR-luciferase reporter, LRH-1 transfected, 24 h. inhibition, % at 3.6 µM. 360,000 tested, 0.13% active;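 active = inhibition above the mean inhibition of all tested compounds plus 3 SD, cut at about 73% in these data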;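 also: 0% = DMSO wells and 100% = reporter-only cells lacking LRH-1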
Target sequence (O00482 whole entry, looked up): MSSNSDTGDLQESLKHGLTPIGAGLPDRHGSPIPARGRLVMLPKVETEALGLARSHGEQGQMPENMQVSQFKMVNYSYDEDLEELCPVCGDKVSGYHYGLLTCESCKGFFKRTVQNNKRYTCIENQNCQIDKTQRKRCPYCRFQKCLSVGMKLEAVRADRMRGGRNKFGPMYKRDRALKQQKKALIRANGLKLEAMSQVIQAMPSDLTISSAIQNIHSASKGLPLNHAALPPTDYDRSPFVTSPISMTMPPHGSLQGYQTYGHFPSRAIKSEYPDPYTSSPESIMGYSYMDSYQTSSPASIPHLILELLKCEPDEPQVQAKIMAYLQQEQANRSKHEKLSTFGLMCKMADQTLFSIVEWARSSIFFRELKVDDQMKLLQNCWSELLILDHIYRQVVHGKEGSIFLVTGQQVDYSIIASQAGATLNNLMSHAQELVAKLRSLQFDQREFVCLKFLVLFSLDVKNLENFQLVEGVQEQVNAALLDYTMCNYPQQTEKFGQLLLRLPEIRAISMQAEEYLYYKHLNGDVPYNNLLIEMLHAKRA
SRC2 inh = inhibits human steroid receptor coactivator 2. 370,000 tested, 0.17% active. Q15596. inhibition, % at 9 µM. AID 651957. HEK293 GAL4-SRC2 luciferase reporter, luminescence;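 active = inhibition above the mean inhibition of all tested compounds plus 3 SD, set per campaign, cut at about 52% in these data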;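 also: 0% = DMSO treated cells and 100% = cells given Gossypol at 36 µM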
Gli-Sufu antag = blocks Gli-Sufu signaling in a luciferase reporter | Sufu-KO-LIGHT fibroblasts, Gli luciferase reporter luminescence | inhibition, % at 5 µM | 340,000 tested, 0.74% active | AID 588413;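 active = inhibition above about 55%, limit read from the data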;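 also: 0% = DMSO-treated cells and 100% = wells with medium but no cells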
Shn3 3UTR inh = inhibitors of Schnurri-3 3'UTR reporter in osteoblasts. Clone20 osteoblast Shn3 3'UTR firefly luciferase, 24 h. inhibition, % at 12.5 µM. 360,000 tested, 0.52% active. AID 588674;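 active = mean inhibition of at least 75% with every replicate also reaching 75%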;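 also: 0% = median of neutral control wells and 100% = pilot-screen positive control compound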
The depositor's hits bear a star; . = not tested or not shown; ! = not active in a repeat.

SMILES | NCOA3 inh | NCOA1 inh | NR5A2 inv ag | SRC2 inh | Gli-Sufu antag | Shn3 3UTR inh
c1cnc2c(c1)ccc1cccnc12 | 46 | -8 | 58 | 10 | 76* | 95*!
O=C(CSc1nnc(COc2ccc(Cl)cc2)n1Cc1ccco1)Nc1ccc2c(c1)OCO2 | . | . | . | 4 | . | .
CN(C)c1ccc(C=Cc2nccc3ccccc23)cc1 | -75 | -83 | -74 | 5 | . | -22
CCC(=O)N1CCN(c2ccc(NC(=O)c3ccc([N+](=O)[O-])o3)cc2Cl)CC1 | 7 | -24 | 57 | 4 | 28 | 96*
O=C(Cn1c(-c2cncs2)nc2ccccc21)N1CCCCC1 | . | . | . | -5 | . | .
COC(=O)[C@]1(CNS(=O)(=O)C2CC2)CC(=O)N(C)[C@@H]1c1ccccc1 | . | . | . | -3 | . | .
COc1cc(N(C)C)ccc1C=c1c2ccccc2n2c1cc(-c1ccccc1)[n+]2C | 63* | 23 | 69 | -54 | 91* | 95*
CCC(C)(C)c1ccc(OCCCC[n+]2cccc(C)c2)c(C(C)(C)CC)c1 | 49 | 3 | 56 | -11 | 87* | 88*
Cc1c2ccccc2cc[n+]1CCCS(=O)(=O)[O-] | -4 | 1 | 9 | 13 | -5 | 16
Cn1c(=O)c2c(nc(NCc3ccco3)n2C)n(C)c1=O | 9 | 7 | -6 | 7 | -2 | 0
Cc1ccc(C(=O)Nc2nc(-c3ccccn3)cs2)cc1S(=O)(=O)N1CCOCC1 | 38 | 25 | 34 | 8 | 37 | 90*
Cc1nc2ccccc2n1/N=C/c1ccc([N+](=O)[O-])s1 | 24 | -37 | 51 | -13 | 27 | 92*
Cc1ccc(/C=C2/CNC/C(=C/c3ccc(C)cc3)C2=O)cc1 | 12 | 36 | 80* | -54 | -2 | -17
CC(C)(C)c1nc(NCCN2CCOCC2)c2nnn(Cc3ccccc3Cl)c2n1 | 3 | -11 | 5 | 2 | 3 | 84*
O=C(CCc1ccccc1)N[C@H]1[C@@H](OC(=O)c2cnccn2)CCC[C@@]12C(=O)N(Cc1ccccc1)c1ccccc12 | . | . | . | -12 | . | .
CCc1nnc(NC(=O)c2nc(S(=O)(=O)Cc3ccc(C)cc3)ncc2Cl)s1 | 15 | -68 | 34 | 37 | 31 | 94*
N#CC(C#N)=C1C=CC=CN1/C(=C\c1ccco1)C(=O)c1ccc(Cl)cc1 | 9 | -15 | 11 | -4 | 31 | 97*
COc1cccc2c1C(=O)C=C(C)C2=O | 9 | -1 | 21 | -9 | 17 | 60
COc1ccc(NC(=O)C2(C)Cc3c(-c4cccc(C(F)(F)F)c4)ccnc3O2)cn1 (stereo unspecified) | 5 | 10 | -4 | 71* | . | -14
CCCC(c1nnnn1Cc1ccc(OC)cc1)N1CCN(c2ccccc2)CC1 (stereo unspecified) | -6 | -6 | 2 | -5 | -1 | 89*
CCOC(=O)c1c(CSc2ccc(CC)cc2)oc2ccc(O)c(CN(C)C)c12 | 13 | 16 | 29 | 23 | 46 | 90*
COC(=O)[C@]12C[C@H](CC(=O)NCCCN3CCCC3=O)C(=O)N(CCC3=CCCCC3)C1=C[C@H](C(C)C)O[C@@H]2C1CC1 | . | . | . | -12 | . | .
O=C(Cn1nnc(-c2ccccc2F)n1)Nc1ccc(Cl)cc1 | . | . | . | -29 | . | .
C=C(CN(C)C)C(=O)c1ccc(C)cc1C | 7 | -7 | 13 | -3 | 0 | 97*
Cc1ccccc1CN1CCCCC(NC(=O)C2CCC2)C1=O (stereo unspecified) | . | . | . | -7 | . | .
SMILES | NCOA3 inh | NCOA1 inh | NR5A2 inv ag | SRC2 inh | Gli-Sufu antag | Shn3 3UTR inh
O=C(CSc1nc2ccccc2nc1N1CCCCC1)NCc1ccc(Cl)cc1Cl | . | . | . | -2 | . | .
CN(C)c1ccc(/C=C/c2cc[n+](C)cc2)cc1 | 31 | 18 | 6 | 0 | 70* | 83
CC(C)=CC(O)C/C(C)=C/COc1ccc2ccc(=O)oc2c1 (stereo unspecified) | 63* | 46 | 85* | -15 | 3 | 17
CCCc1ccc(C(=O)O/N=C(\N)c2ccccn2)cc1 | 47 | 55 | 45 | 59* | 49 | 75
COc1ccc(N(C(=O)CCl)C(C(=O)NCCc2ccccc2)c2cccs2)cc1 (stereo unspecified) | 71* | 3 | -18 | 47 | 95* | 96*
CCOc1ccc(Nc2ncnc3ccc([N+](=O)[O-])cc23)cc1 | 55 | 69* | 37 | 45 | -14 | 9

Screening data from PubChem.
